# According to the supplement of paper PMC9694430:
# Tested on: LOC_OS01G57100-cb003
# Assay: thermal shift delta Tm vs DMSO control; higher = stronger stabilization (binding)
# Conditions: 12.5 µM; protein concentration 2 µM
# In short: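 Compounds dissolved in DMSO were added to purified rice kinase domain constructs, which had been expressed in E. coli, for differential scanning fluorimetry. Each well held 19.5 μl of 2 μM kinase in 100 mM potassium phosphate pH 7.5, 150 mM NaCl, 10% glycerol and 5 × SYPRO Orange. Fluorescence was followed from 25°C to 95°C at a rate of 0.05°C/s. Shifts in Boltzmann-fitted melting temperature are triplicate means relative to DMSO-only protein.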
row,SMILES,thermal shift delta Tm
1,CCOc1cc2ncc(C#N)c(Nc3ccc(OCc4ccccn4)c(Cl)c3)c2cc1NC(=O)/C=C/CN(C)C [Neratinib (HKI-272)],1.51 °C
2,COc1cc2nccc(Oc3ccc(NC(=O)Nc4cc(C)on4)c(Cl)c3)c2cc1OC [Tivozanib (AV-951)],1.99 °C
3,O=C1NC(=O)C(c2ccccc2[N+](=O)[O-])=C1Nc1ccc(O)c(Cl)c1,2.1 °C
4,Cc1c(C(=O)N2CCOc3ccc(-c4ccc(N)nc4)cc3C2)ccc(S(C)(=O)=O)c1F,-0.07 °C
5,Cn1nccc1Nc1nccc(-c2ccn([C@H](CO)c3ccc(Cl)c(F)c3)c(=O)c2)n1,1.99 °C
6,COc1cc2c(N3CCN(C(=O)Nc4ccc(OC(C)C)cc4)CC3)ncnc2cc1OCCCN1CCCCC1 [Tandutinib (MLN518)],0.97 °C
7,C[C@@H]1COCCN1c1cc(=O)n2c(n1)N(Cc1cncc(Cl)c1)[C@H](C(F)(F)F)CC2,1.19 °C
8,COc1ccc(F)c(F)c1C(=O)c1cnc(NC2CCN(S(C)(=O)=O)CC2)nc1N,0.71 °C
9,O=C(NCc1ccccc1)c1csc(Nc2ccncn2)n1 [Thiazovivin],1.74 °C
10,CCN(CC)CCCCNc1ncc2cc(-c3cc(OC)cc(OC)c3)c(NC(=O)NC(C)(C)C)nc2n1,0.87 °C
11,O=c1cc(N2CCOCC2)oc2c(-c3ccc4c(c3)OCCO4)csc12,0.23 °C
12,Nc1ccc(C(=O)Nc2cccc(-c3nc(N4CCOCC4)c4oc5ncccc5c4n3)c2)cn1,1.26 °C
13,O=C(NC[C@H](O)CO)c1ccncc1Nc1ccc(I)cc1F,0.55 °C
14,CCOc1cc2ncc(C#N)c(Nc3ccc(F)c(Cl)c3)c2cc1NC(=O)/C=C/CN(C)C [Pelitinib (EKB-569)],2.45 °C
15,COc1cc2ncnc(Nc3ccc(Cl)cc3F)c2cc1OC,1.2 °C
16,"Cc1cc(Nc2ncnc3ccc(NC4=NC(C)(C)CO4)cc23)ccc1Oc1ccn2ncnc2c1 [Irbinitinib (ARRY-380, ONT-380)]",1.92 °C
17,CC1(C)CNc2cc(NC(=O)c3cccnc3NCc3ccncc3)ccc21 [Motesanib Diphosphate (AMG-706)],1.3 °C

row,SMILES,thermal shift delta Tm
1,COC(=O)Nc1ccc(-c2nc(N3CCOCC3)c3cnn(C4CCN(C(=O)OC)CC4)c3n2)cc1,2.22 °C
2,COc1cc(C(=O)N2CCC(N3CCN(C)CC3)CC2)ccc1Nc1ncc2c(n1)N(C)c1ccccc1C(=O)N2C,0.21 °C
3,C=C(C)[C@@H]1CC[C@]2(C)CC[C@]3(C)[C@H](CC[C@@H]4[C@@]5(C)CC[C@H](O)C(C)(C)[C@@H]5CC[C@]43C)[C@@H]12 [Lupeol],0.67 °C
4,Oc1cccc(-c2nc(N3CCOCC3)c3oc4ncccc4c3n2)c1,1.36 °C
5,CCn1c(N)c(C(=O)NC)c(=O)c2ccc(C#CC(C)(O)COC)nc21 (stereo not drawn),0.95 °C
6,CCOc1cc(C(=O)N2CCC(N3CCN(C)CC3)CC2)ccc1Nc1ncc2c(n1)N(C1CCCC1)c1ccccc1C(=O)N2C,1.18 °C
7,Cc1ccc(NC(=O)c2cccc(C(C)(C)C#N)c2)cc1Nc1ccc2ncn(C)c(=O)c2c1,2.69 °C
8,Nc1ccc(-c2ccc3ncc4ccc(=O)n(-c5cccc(C(F)(F)F)c5)c4c3c2)cn1 [Torin 2],0.64 °C
9,CCN(CC)CCCC(C)Nc1ccnc2cc(Cl)ccc12 (stereo not drawn) [Chloroquine Phosphate],0.41 °C
10,C[C@@H](N)[C@H]1CC[C@H](C(=O)Nc2ccncc2)CC1,0.49 °C
11,COc1cc(N2CCC(N(C)C)CC2)ccc1Nc1ncc(Cl)c(Nc2ccccc2P(C)(C)=O)n1,4.55 °C
12,"CCCS(=O)(=O)Nc1ccc(F)c(C(=O)c2c[nH]c3ncc(-c4ccc(Cl)cc4)cc23)c1F [Vemurafenib (PLX4032, RG7204)]",3.36 °C
13,CO[C@H]1C[C@@H]2CC[C@@H](C)[C@@](O)(O2)C(=O)C(=O)N2CCCC[C@H]2C(=O)O[C@H]([C@H](C)C[C@@H]2CC[C@@H](OCCO)[C@H](OC)C2)CC(=O)[C@H](C)/C=C(\C)[C@@H](O)[C@@H](OC)C(=O)[C@H](C)C[C@H](C)/C=C/C=C/C=C/1C [Everolimus (RAD001)],0.99 °C
14,COc1ccc(S(=O)(=O)N(CCO)c2ccccc2CN(C)C/C=C/c2ccc(Cl)cc2)cc1 [KN-93 Phosphate],2.05 °C
15,CN(C[C@@H]1COCCO1)S(=O)(=O)Nc1ccc2ccc3ncc(-c4cnn(C)c4)cc3c(=O)c2c1,2.19 °C
16,COc1ccc(CCNCc2ccc(OCc3ccc(Cl)nc3)c(OC)c2)cc1OC,1.03 °C
